From PubChem BioAssay (NCI)
This is part of a sample that, as a whole, favours compounds with a hit. Of some 83,000 tested, about 20% had one in any assay.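 Note: values are percent growth. 100 is the growth of untreated cells, values between 100 and 0 indicate rising inhibition; between -100 and 0 indicates cell death.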 A number with no mark means an inactive call. The source made the active and inactive calls. Rule for the calls: active = growth percent below 10; inactive = the rest.

How the values were obtained:
Experiment in all cases: NCI-60 one-dose screen, 48 h (100 = growth as untreated, 0 = no growth, -100 = all killed)
Conditions in all cases: 10 µM unless noted
[1] = system: NCI-H23 lung
[2] = system: NCI-H226 lung
[3] = system: NCI-H322M lung
[4] = system: HOP-62 NSCLC
[5] = system: NCI-H460 lung
[6] = system: NCI-H522 lung
[7] = system: A549/ATCC NSCLC
[8] = system: 786-0 renal
[9] = system: COLO 205 colon
[10] = system: DU-145 prostate
[11] = system: K-562 leukemia
[12] = system: MALME-3M melanoma
[13] = system: MDA-MB-231 breast
[14] = system: RXF 393 renal
[15] = system: SF-268 CNS
[16] = system: SF-295 CNS
[17] = system: SF-539 CNS
[18] = system: UACC-257 melanoma
[19] = system: M14 melanoma

O=C(Nc1cccc(Cl)c1)Nc1ccccc1Cl
growth [1]: 73.1%
growth [2]: 108%
growth [3]: 99.8%
growth [4]: 101%
growth [5]: 86%
growth [6]: 42.6%
growth [7]: 80.8%
growth [8]: 82.1%
growth [9]: 121%
growth [10]: 95.8%
growth [11]: 61.3%
growth [12]: 92%
growth [13]: 73.8%
growth [14]: 117%
growth [15]: 91%
growth [16]: 80.7%
growth [17]: 104%
growth [18]: 86.8%
growth [19]: 106%

CCCCn1cnc2c(SCc3ccc([N+](=O)[O-])cc3)nc(N)nc21
growth [1]: 96.5%
growth [2]: 85.6%
growth [3]: 112%
growth [4]: 95.2%
growth [5]: 108%
growth [6]: 73.9%
growth [7]: 90.6%
growth [8]: 79.5%
growth [9]: 105%
growth [10]: 123%
growth [11]: 59.8%
growth [12]: 130%
growth [13]: 82.3%
growth [14]: 106%
growth [15]: 84.4%
growth [16]: 122%
growth [17]: 94.7%
growth [18]: 97.5%
growth [19]: 106%

COc1ccc2[nH]cc(C3(c4c[nH]c5ccc(OC)cc45)C(=O)Nc4ccc(F)cc43)c2c1
growth [1]: 97%
growth [2]: 70%
growth [3]: 98.1%
growth [4]: 83.3%
growth [5]: 4.92% (active)
growth [6]: 78.5%
growth [7]: 75.3%
growth [8]: 82.6%
growth [9]: 72.9%
growth [10]: 81.2%
growth [11]: -16.5% (active)
growth [12]: 80.1%
growth [13]: 101%
growth [14]: 78.8%
growth [15]: 53.9%
growth [16]: 56.7%
growth [17]: 78.5%
growth [18]: 94%
growth [19]: 86.7%

C#Cc1cccc(Nc2nc3cc([N+](=O)[O-])ccc3nc2Nc2ccc(O)cc2)c1
growth [1]: 9.92% (active)
growth [2]: 50.3%
growth [3]: 16.8%
growth [4]: 21.4%
growth [5]: -24% (active)
growth [6]: -53.6% (active)
growth [7]: 11.3%
growth [8]: -11.7% (active)
growth [9]: -49.9% (active)
growth [10]: 23.3%
growth [11]: -30% (active)
growth [12]: 51.2%
growth [13]: -48.2% (active)
growth [14]: 54.8%
growth [15]: 27.3%
growth [16]: 1.66% (active)
growth [17]: 21.8%
growth [18]: 25.9%
growth [19]: -52.5% (active)

CC(=O)O[C@H]1CC[C@]2(C)[C@H]3CC=C4[C@@H]5CC(C)(C)CC[C@]5(C(=O)OCC(COC(=O)C(Cl)Cl)(COC(=O)C(Cl)Cl)NC(=O)C(Cl)Cl)CC[C@@]4(C)[C@]3(C)CC[C@H]2C1(C)C
growth [1]: 87.6%
growth [2]: 94.2%
growth [3]: 89.1%
growth [4]: 79%
growth [5]: 49.4%
growth [6]: 41.1%
growth [7]: 31.5%
growth [8]: 63.9%
growth [9]: 47.8%
growth [10]: 62.2%
growth [11]: 38.8%
growth [12]: 83.1%
growth [13]: 82.9%
growth [14]: 74.7%
growth [15]: 56.1%
growth [16]: 80.4%
growth [17]: 86.8%
growth [18]: 42.5%
growth [19]: 67.2%

CSC1=N/C(=C\c2cccc(OCc3ccc(Cl)cc3)c2)C(=O)N1
growth [1]: 82.8%
growth [2]: 75%
growth [3]: 87.2%
growth [4]: 99.4%
growth [5]: 81.3%
growth [6]: 48%
growth [7]: 83.4%
growth [8]: 83.8%
growth [9]: 82.8%
growth [10]: 77.7%
growth [11]: 81.7%
growth [12]: 99%
growth [13]: 99.8%
growth [14]: 104%
growth [15]: 85.3%
growth [16]: 87.6%
growth [17]: 99%
growth [18]: 100%
growth [19]: 88%

COc1ccc(-c2nc3c(c(-c4ccc(Cl)cc4)nn3-c3ccccc3)c(-c3ccc(O)cc3)c2C#N)cc1
growth [1]: 52.8%
growth [2]: 70.6%
growth [3]: 75.5%
growth [4]: 57.5%
growth [5]: 14.1%
growth [6]: 58.3%
growth [7]: 41.2%
growth [8]: 9.2% (active)
growth [9]: 57.8%
growth [10]: 51.6%
growth [11]: 10.8%
growth [12]: 62.6%
growth [13]: 65.6%
growth [14]: -12.7% (active)
growth [15]: 46.1%
growth [16]: -6.26% (active)
growth [17]: 27.6%
growth [18]: 65.4%
growth [19]: 45.9%

CCCCCCCCCCCCCCCCCC1=NCCN1CCO
growth [1]: 77.1%
growth [2]: 106%
growth [3]: 88.4%
growth [4]: 81%
growth [5]: 18.7%
growth [6]: 80.8%
growth [7]: 64.2%
growth [8]: 75.6%
growth [9]: 84.8%
growth [10]: 78.7%
growth [11]: 64.6%
growth [12]: 129%
growth [13]: 58.8%
growth [14]: 87.9%
growth [15]: 78.4%
growth [16]: 90%
growth [17]: 78.4%
growth [18]: 84.4%
growth [19]: 84.1%
